# Assay results as given in PubChem BioAssay AID1851 (National Center for Advancing Translational Sciences (NCATS), 2009).
# Among all 16,000 compounds or so, about 2,600 (16%) were called active. Not shown: some 20% with an inconclusive outcome. A selection follows. Values without a mark were called inactive. Calls come from the whole dose curve; as a rule, active = well fitted curve in the direction sought with a large enough effect; inconclusive = small, poorly fitted or top-dose-only effect, or effect the other way; inactive = no such curve, though single readings can be large or run the other way.
# Biological target: Cytochrome P450 2D6 (Homo sapiens) (UniProt P10635)
# Assay: Cytochrome panel assay with activity outcomes
# Conditions: recombinant CYP, pro-luciferin dealkylation, luminescence, p450-cyp2d6; series mostly up to 57.1 µM
# % is set by controls: 0 for no effect and ±100 for the full control effect.
# Sequence of Cytochrome P450 2D6 (Homo sapiens) (P10635 whole entry, looked up): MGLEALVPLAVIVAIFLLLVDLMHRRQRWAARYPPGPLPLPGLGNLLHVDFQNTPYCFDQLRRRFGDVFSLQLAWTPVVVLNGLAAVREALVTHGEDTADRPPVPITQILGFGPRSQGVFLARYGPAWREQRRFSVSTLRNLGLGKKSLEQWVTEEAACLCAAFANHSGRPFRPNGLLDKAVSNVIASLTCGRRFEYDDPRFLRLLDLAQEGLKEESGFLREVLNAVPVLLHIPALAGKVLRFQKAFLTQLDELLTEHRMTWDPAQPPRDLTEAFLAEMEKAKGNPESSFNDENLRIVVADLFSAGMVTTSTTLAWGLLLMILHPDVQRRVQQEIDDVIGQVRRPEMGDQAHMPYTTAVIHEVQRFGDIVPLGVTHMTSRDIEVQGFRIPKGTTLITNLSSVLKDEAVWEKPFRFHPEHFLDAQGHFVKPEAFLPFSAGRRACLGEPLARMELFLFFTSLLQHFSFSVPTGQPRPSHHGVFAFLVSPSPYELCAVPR
Structure (SMILES),AC50,"activity, negative = inhibition"
Cc1ccc(NC(=O)/C(=C\c2cccnc2)NC(=O)c2ccco2)cc1,inactive,–
COc1ccc(-n2c(=O)c(-c3cc(F)cc(F)c3)nc3cnc(N4CCNCC4)nc32)cc1,inactive,–
Cc1cc(Cc2c(C)c(C)c(Cc3cc(C)cc(C(C)(C)C)c3O)c(C)c2C)c(O)c(C(C)(C)C)c1,–,12% [at 11.4 µM]
COC(=O)[C@@]1(Cc2ccccc2)[C@H]2c3cc(C(=O)N4CCCC4)n(CC4CC4)c3C[C@H]2CN1C(=O)c1ccccc1,inactive,–
CCOC(=O)C(NC(C)=O)C(=O)O (configuration not stated),inactive,–
O=C(CSC1=NCCS1)N1CCN(c2ccc(Cl)cc2)CC1,inactive,–
OC(Cc1nc2ccccc2[nH]1)c1ccccc1Cl (configuration not stated),1.12 µM (active),–
Cc1nn(C(C)C(=O)N2CCc3ccccc32)c(C)c1[N+](=O)[O-] (configuration not stated),inactive,–
O=C(Nc1cccc(OC(=O)c2ccco2)c1)c1ccco1,inactive,–
CCN(c1ccc(NC(=O)COC(=O)c2ccc3ccccc3n2)cc1)C(C)C,inactive,–
C[C@@H](CN1CCC(Cc2ccccc2)CC1)[C@@H](O)c1ccc(O)cc1,inactive,–
CCCCOC(=O)c1cc2c(cn1)[nH]c1ccccc12,inactive,–
O=C(NCCCN1CCC(Cc2ccccc2)CC1)C1CCN(S(=O)(=O)N2CCOCC2)CC1,12.6 µM (active),–
Cc1cc(C=C(C#N)C#N)c(C)n1-c1ccccc1,inactive,–
COCCn1c(=O)c(CCc2ccccc2)nc2cnc(Oc3cccc(Cl)c3)nc21,inactive,–
COc1ccc(C[C@H](N)C(=O)N[C@@H]2[C@H](O)[C@H](n3cnc4c(N(C)C)ncnc43)O[C@@H]2CO)cc1,inactive,–
CC(=O)c1cc2ccccc2oc1=O,inactive,–
C=CCNc1sc(C(=O)c2ccccc2)c(N)c1C#N,inactive,–
COc1ccc(NC(=O)CC#N)cc1OC,inactive,–
CCOc1ccc(NC(=O)c2nnn(CC(=O)Nc3ccccc3OC)c2N)cc1,inactive,–
CN(C(=O)C(Cl)Cl)c1ccc(OC(=O)c2ccco2)cc1,inactive,–
C#CCCCO/N=C1/C[C@@H](O)[C@@H](O)[C@@H]2[C@@H]3C(=O)N(C[C@@H]4CCCO4)C(=O)[C@H]3CC[C@H]12,–,-7.06% [at 11.4 µM]
O=C(Nc1cc(Sc2ccccn2)cc([N+](=O)[O-])c1)c1ccc(Cl)cc1,8.91 µM (active),–

Structure (SMILES),AC50,"activity, negative = inhibition"
C[N+]1(CCCC[N+]2(C)CCCCCCC2)CCCCCCC1,–,-7.84% [at 11.4 µM]
CCOC(=O)c1ccc(NC(=O)COc2ccccc2OC)cc1,inactive,–
CC(=O)Nc1ccc(S(=O)(=O)N=S(C)C)cc1,inactive,–
CCOC(=O)c1c(C)n(C)c2ccc(OC(=O)c3ccco3)cc12,inactive,–
O=C(/C=C\c1ccc(O)c(O)c1)O[C@@H]1C[C@](O)(C(=O)O)C[C@@H](O)[C@@H]1O,inactive,–
O=C(O)c1cc([N+](=O)[O-])ccc1NCCCc1ccccc1,inactive,–
Cc1cc(C)nc(NS(=O)(=O)c2ccc(N)cc2)n1,inactive,–
CC1(C)N=C(N)N=C(N)N1c1cccc(OCc2cccc(N)c2)c1,2.51 µM (active),–
CO[C@@H]1COC(=O)C/C=C\[C@@H](C)[C@H](OC)COC(=O)[C@H](COCc2ccccc2)NC(=O)C/C=C\[C@H]1C,–,-2.59% [at 11.4 µM]
CSc1nsc(SC)c1NC(=O)OCC1CCCO1 (configuration not stated),inactive,–
Clc1ccc(Cl)c(SCCCN2CCNCC2)c1,2.51 µM (active),–
CS(=O)(=O)Nc1cccc(-c2ccc3ncnc(NCCN4CCOCC4)c3c2)c1,inactive,–
CCOc1ccc2ccccc2c1C(=O)N[C@@H]1C(=O)N2[C@@H]1SC(C)(C)[C@@H]2C(=O)O,inactive,–
Cc1cc(C)c(C#N)c(Oc2ccc(F)cc2)n1,inactive,–
C=CCCC(=O)Nc1nc(C)c(-c2csc(Nc3ccc(Cl)cc3)n2)s1,17.8 µM (active),–
Cc1ccccc1Cn1nc(C)c(NC(=O)c2sc3ccccc3c2Cl)c1C,inactive,–
COc1ccc(CCNC(=O)c2ccccc2NC(=O)c2ccco2)cc1OC,inactive,–
COCC(=O)Nc1c(I)c(C(=O)NC[C@@H](O)CO)c(I)c(C(=O)N(C)C[C@@H](O)CO)c1I,inactive,–
COc1ccc(C2C(=O)N(C3CCCCCC3)CC(=O)N2Cc2ccccc2)cc1OC (configuration not stated),inactive,–
C=C[C@@]1(C)CC(=O)[C@@]2(O)[C@@]3(C)[C@@H](O)CCC(C)(C)[C@@H]3[C@H](OC(=O)CCN(C)C)[C@H](OC(C)=O)[C@@]2(C)O1,inactive,–
COc1cccc(-c2cc(NCc3ccccc3OC)ncn2)c1,15.8 µM (active),–
CCOC(=O)C(Sc1ncnc2c1sc1nc(N3CCOCC3)c3c(c12)CCCC3)c1ccccc1 (configuration not stated),inactive,–
CN(C(=O)CCCOc1ccc2[nH]c(=O)ccc2c1)C1CCCCC1,inactive,–

Structure (SMILES),AC50,"activity, negative = inhibition"
Cc1cc(Cl)ccc1NC(=O)CN1CCC(C(O)(c2ccccc2)c2ccccc2)CC1,14.1 µM (active),–
Cc1c(Cl)cccc1Nc1ccccc1C(=O)O,inactive,–
CCCN(CCO)Cc1ccc(F)c(Br)c1,7.94 µM (active),–
O=C1C2=C(Nc3cc([N+](=O)[O-])ccc3N2)O[C@@H]1c1c[nH]c2ccc(COc3ccccc3)cc12,–,5.7% [at 11.4 µM]
Cc1ccc(NC(=O)CCC(=O)c2ccc(F)cc2)cc1Cl,inactive,–
CCOc1ccc(OCC)c(NC(=O)C2CCCN(S(=O)(=O)c3cccs3)C2)c1 (configuration not stated),inactive,–
O=C1COc2ccccc2CN1,inactive,–
c1ccc2c(c1)oc1c(NCCCn3ccnc3)ncnc12,1.26 µM (active),–
COc1ccccc1CNc1nc(-c2ccc(N(C)C)cc2)nc2ccccc12,10 µM (active),–
Cc1cc(C(F)F)n2nc(C(=O)Nc3cccnc3Cl)nc2n1,inactive,–
COc1ccc2[nH]cc(CCNc3ccnc(-c4cccc(NS(C)(=O)=O)c4)n3)c2c1,20 µM (active),–
Cc1cccc(CNc2ccnc(-c3ccccc3CN(C)C)n2)c1,2.51 µM (active),–
CC(=O)NC1(c2cccc(F)c2)CCN(CC(=O)NC(C)C)CC1,inactive,–
O=C(CCNC(=O)c1ccc(Br)o1)NCc1ccccn1,inactive,–
Cc1cc(C(=O)N/N=C/c2cccc([N+](=O)[O-])c2)c(C)o1,inactive,–
O=S(=O)(/N=C(\Sc1ccccc1)c1ccccc1)c1ccc(Cl)cc1,inactive,–
CCOC(=O)CN(C(=O)CCC(=O)Nc1cc(C)on1)C(C(=O)NC1CCCC1)c1cccnc1 (configuration not stated),inactive,–
CCN(CC)C(=S)SSC(=S)N(CC)CC,inactive,–
CC[C@@H]1CC(=O)N(SC[C@H](N)C(=O)O)C1=O,–,7.85% [at 11.4 µM]
O=S(=O)(O)[C@@H](CO)c1ccccc1 (tested in a mixture with another compound),–,14% [at 11.4 µM]
CCOC(=O)CCc1c(C)nc2ncnn2c1C,inactive,–
